A selection: hits, their analogues and other compounds. The true share with any hit is near 2.1%.
CHT PAM: allosterically activates the human high affinity choline transporter; AID 488977; actives 0.49% (n = 310,000); B-score at 10 µM; CHT-expressing cells, membrane potential dye, choline EC20; stronger effect = higher value; LV-AA mutant CHT in HEK293 cells;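 active = initial fluorescence not abnormally high and integrated response B-score, plate-corrected, over 3 SD above library mean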
Target sequence (Q9GZV3 whole entry, looked up): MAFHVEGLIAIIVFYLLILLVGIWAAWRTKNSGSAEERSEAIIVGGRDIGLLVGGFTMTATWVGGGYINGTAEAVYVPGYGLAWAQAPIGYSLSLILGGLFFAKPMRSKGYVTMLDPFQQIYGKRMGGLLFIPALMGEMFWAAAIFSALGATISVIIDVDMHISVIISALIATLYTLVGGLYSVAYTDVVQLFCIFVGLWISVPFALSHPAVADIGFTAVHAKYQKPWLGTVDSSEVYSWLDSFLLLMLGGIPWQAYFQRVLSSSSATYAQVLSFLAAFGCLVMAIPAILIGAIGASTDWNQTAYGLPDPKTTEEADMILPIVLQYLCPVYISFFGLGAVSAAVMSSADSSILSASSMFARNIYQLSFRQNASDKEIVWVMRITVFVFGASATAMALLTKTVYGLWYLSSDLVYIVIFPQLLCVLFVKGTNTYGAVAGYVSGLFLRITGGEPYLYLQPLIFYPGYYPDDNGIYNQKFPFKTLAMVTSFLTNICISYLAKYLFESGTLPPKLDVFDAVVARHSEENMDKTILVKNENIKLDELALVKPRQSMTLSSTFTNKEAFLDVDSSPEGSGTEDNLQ
EP2 antag: EP2 receptor (human) inhibition; P43116; C6 glioma cells expressing human EP2, cAMP TR-FRET; cells stimulated with saturating PGE2; inhibition, % at 25 µM; actives 0.52% (n = 260,000); AID 1422;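 active = percent inhibition above 40 after rounding to a whole number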;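 also: rat C6 glioma host cells with rolipram phosphodiesterase inhibitor present; the protocol text gives 20 µM as final concentration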
CHT inh: human CHT choline transport inhibition | AID 488975 | actives 0.86% (n = 310,000) | B-score at 10 µM | CHT-expressing cells, membrane potential dye, choline response; stronger effect = lower value;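 active = B-score over 3 SD under the library average, and starting fluorescence ratio not unusually high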;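 also: choline stimulus applied at its EC90 after an EC20 pre-addition; B-score computed on integrated fluorescence ratio after choline addition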
EP2 mod: modulators of human EP2 prostaglandin E2 receptor; EP2-expressing cells, cAMP HTRF FRET, PGE2 co-stimulation; P43116; induction, % at 25 µM; actives 0.83% (n = 260,000);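 active = compounds whose cAMP rise, as percent of the full-agonist control response, exceeds 60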;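 also: rat C6 glioma line stably carrying human EP2 under a CMV promoter; the protocol text gives 20 µM as final concentration; 100% = response of wells given 1 µM PGE2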
CHT activ conf: confirmation of human choline transporter (CHT) activators; shares compounds with CHT PAM; CHT-expressing cells, membrane potential dye fluorescence (FDSS); % of choline EC20–EC90 response window; HEK293 expressing CHT LV-AA mutant; choline added at its EC20; activation, % at 10 µM; actives 91% (n = 2,500);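 active = primary screen active, with duplicate mean activation above negative control mean plus 3 SD, cut at about 11% in these data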
HEK293 MP dye: CHT activator counter-screen hit in parental HEK293 cells; actives 62% (n = 2,500); AID 623908; ratio readout change at 10 µM, hits read low; membrane potential dye fluorescence (FDSS); measured after EC20 choline addition; shares compounds with CHT PAM;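 active = duplicate-averaged ratio beyond 3 SD from buffer wells, up or down, though filed actives are nearly all decreases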
Numbers without * were called inactive; i = inactive; nt = no result shown.

SMILES	CHT PAM	EP2 antag	CHT inh	EP2 mod	CHT activ conf	HEK293 MP dye
COc1cc(/C=C2\C(=N)N3N=C(S(C)(=O)=O)SC3=NC2=O)ccc1OS(=O)(=O)c1ccccc1	i	nt	i	nt	nt	nt
CC(C)n1c(=O)n(C(=O)c2ccco2)c2cccnc21	nt	nt	nt	23	nt	nt
CC(NC(=O)C1CCC(C(=O)NC(C)c2ccccc2)CC1)c1ccccc1 (stereo unspecified)	i	nt	i	nt	nt	nt
O=C(CSc1ccc2nnc(-c3cccnc3)n2n1)NCC1CCCO1 (stereo unspecified)	i	8	i	20	11*	i
CCOC(=O)N1CCN(c2cc(NCCO)c([N+](=O)[O-])c3nonc23)CC1	i	5	i	17	39*	-32*
CCOP(=O)(OCC)C(NCc1ccccc1)c1ccc(Br)cc1 (stereo unspecified)	i	12	i	49	29*	i
COCCSc1nc(N)c2c3c(sc2n1)CN(C)CC3	6.4*	10	i	8	41*	-51*
Cc1cccc2cc3c(N)c(C(=O)N4CCc5ccccc54)sc3nc12	i	10	i	19	26*	i
CC(C)(C)C1=NN(CC(=O)N2CCSCC2)C(=O)c2cc3ccccc3n2C1	nt	8	nt	-18	nt	nt
O=C(CSc1ccc2nnc(-c3ccccn3)n2n1)N1CCOCC1	i	10	i	9	42*	-36*
CCOC(=O)C1CCN(c2nc(C)nc3c2oc2ccccc23)CC1	8*	-7	i	16	1	i
O=C(COC(=O)c1cc[n+]([O-])cc1)Nc1cc([N+](=O)[O-])ccc1Cl	i	nt	i	nt	40*	-50*
CCN1C(=NCC2CC2)N[C@@H](c2cccc(C(F)(F)F)c2)C(C(=O)OC)=C1C	11*	nt	i	nt	25*	i
O=c1cc(N2CCCCC2)c(-c2ccccc2)nn1Cc1ccc(Cl)cc1Cl	i	8	i	60	nt	nt
Cc1cccc2cc(-c3ccccc3)c(-c3ccccc3)c[n+]12	i	2	i	-16	56*	-53*
CC(=O)N1CCN(S(=O)(=O)c2cccc(C(=O)NC3CCCc4ccccc43)c2)CC1 (stereo unspecified)	i	4	i	-12	nt	nt
Cc1ccc2cccc(OCc3nnc(SCC(=O)O)n3C)c2n1	i	4	i	6	51*	-53*
COc1ccc2nc(N(CCN(C)C)C(=O)/C=C/c3cccs3)sc2c1	7.2*	20	i	7	35*	-32*
CCC(c1nnnn1CC1CCCO1)N(CCc1ccccc1)Cc1cc2cc(C)ccc2[nH]c1=O (stereo unspecified)	nt	13	nt	45	nt	nt
CCOC(=O)C1(CCOc2ccccc2)CCN(Cc2ccc3nonc3c2)CC1	6.4*	6	i	-1	6	i
CCOC(=O)N1CCN(C(=O)c2ccc3c(=O)n(Cc4ccc(Cl)cc4)c(=S)[nH]c3c2)CC1	i	nt	i	6	nt	nt
Cc1ccc(C2=Nc3ccccc3C(c3ccncc3)=NN2)cc1	nt	10	nt	-63	nt	nt
CSc1ccc(CN(C)C(=O)C(c2ccccc2)c2ccccc2)cc1	7.1*	nt	i	nt	34*	i
O=C(Nc1ccccc1)c1ccc(-c2ccccc2Cl)o1	i	11	i	9	nt	nt
COC(=O)c1ccc(N2CCN(C)CC2)c(NC(=O)c2cccnc2)c1	10*	6	i	24	52*	-101*
SMILES	CHT PAM	EP2 antag	CHT inh	EP2 mod	CHT activ conf	HEK293 MP dye
Cn1c(C(=O)N(Cc2ccccc2)Cc2ccccn2)cc2sccc21	i	5	i	43	nt	nt
CN1CC[n+]2cnc3ccccc3c21	12*	1	i	19	79*	-72*
COC(=O)c1ccc(N2CCN(C)CC2)c(NC(=O)c2cccs2)c1	6.7*	nt	i	nt	33*	-71*
CC1(C)Oc2ccc(S(=O)(=O)NCCCN3CCOCC3)cc2NC1=O	nt	4	nt	-5	nt	nt
CCC(=O)OCC(=O)Nc1cc([N+](=O)[O-])ccc1Cl	i	9	i	28	nt	nt
CCC(=O)Nc1ccccc1C(=O)OC(c1ccccc1)c1ccccc1	7.3*	4	i	59	27*	i
c1ccc(Cn2c(CNc3nc4ccccc4n3CCN3CCCCC3)nc3ccccc32)cc1	i	-2	i	28	nt	nt
COc1ccc2cc(CN(CC3CCCO3)C(c3nnnn3C3CCCC3)C(C)C)c(=O)[nH]c2c1 (stereo unspecified)	nt	4	nt	40	nt	nt
Cn1c(=O)oc2cc(S(=O)(=O)N(Cc3ccccn3)C3CC3)ccc21	nt	3	nt	-20	nt	nt

Source: PubChem BioAssay
